The panel holds about 83,000 compounds, 20% with a hit somewhere; the sample as a whole holds those more often.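 Testing used 96-well plates and a 48-hour single-concentration exposure. Example: -40 means 40% of the starting cells died.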 A number with no mark means an inactive call. The source made the active and inactive calls. Rule for the calls: active = growth percent below 10; inactive = the rest.
test system: HOP-92 NSCLC; assay: NCI-60 one-dose screen, 48 h (100 = growth as untreated, 0 = no growth, -100 = all killed); details: 10 µM unless noted

Compound	growth
CCNCCCn1c2c(c3ccc(F)cc3c1=O)C(=O)c1cc(OC)cnc1-2	-15.5% (active)
CN(C)CCCN=c1cc2c(=O)n(CCCN(C)C)c(=O)c3c(NCCCN(C)C)cc4c(O)n(CCCN(C)C)c(=O)c1c4c3-2	-0.168% (active)
O=C(NN1C(=O)c2cc(C(=O)O)c(C(=O)O)cc2C1=O)c1ccncc1	4.14% (active)
COc1ccc2c(c1)sc1nc(-c3ccc(Br)cc3)cn12	101%
O=C(CNC(=O)c1cccc2ccccc12)Nc1ccccc1Oc1cccc(O)c1	72.9% [5 µM]
NC(=N\N=C/Cc1ccccc1)/C(N)=N\N=C\Cc1ccccc1	109%
COC(=O)c1cc2c(/C=C3/NC(=S)NC3=O)coc2n1C	-38.5% (active)
Cn1c(N2N=C(c3ccc(Cl)cc3)CC2c2ccccc2)nc(-c2ccccc2)c(C#N)c1=O (stereo not given)	16%
Nc1ccc(N=Nc2ccccc2)cc1[N+](=O)[O-]	91.7%
Cc1sc2nc(NCc3ccccc3)[nH]c(=O)c2c1C	69.4%
COc1ccc(C(=O)/C=C/c2cccc(Nc3ccnc4cc(Cl)ccc34)c2)cc1	29.1%
CC(=O)N1N=C(c2ccc(Nc3nc(NCCO)nc(NCCO)n3)cc2)CC1c1ccc(Cl)cc1 (stereo not given)	109%
Cc1csc(C#Cc2cncc(O)c2)n1	121%
C=C1CCC2C3(C)COC(c4ccccc4)OC3CCC2(C)C1C/C=C1/C(=O)OCC1OC(C)=O (stereo not given)	100%
COc1cc(/C=C/C(=O)C(C(=O)/C=C/c2ccc(OC(=O)CCNc3nnc(C)s3)c(OC)c2)C(=O)CCNc2nnc(C)s2)ccc1OC(=O)CCNc1nnc(C)s1	-16.4% (active)
Nc1nc(Nc2ccccc2SSc2ccccc2Nc2nc(N)nc(C(Cl)(Cl)Cl)n2)nc(C(Cl)(Cl)Cl)n1	131%
COC(=O)C1=CCC(n2cnc3c(N)ncnc32)O1 (stereo not given)	89.9%
c1ccc(-c2oc(-c3ccccc3)c3ccccc23)cc1	78.7%

Compound	growth
COc1ccc(CCN2C(=O)CCC3=C2CCCC3=O)cc1OC	78.2%
CCCCCc1c(C)[nH]c(/C=C2\N=C(c3ccc[nH]3)C=C2Oc2ccc(Cl)cc2)c1C	-10.7% [100 µM] (active)
O=C1Nc2ccc(Cl)cc2[C@@](C#CC2CC2)(C(F)(F)F)O1	93.2%
CC(=O)N1N=C(c2ccc(C(F)(F)F)cc2)CC1c1ccc2c(c1)OCO2 (stereo not given)	77.5%
O=C(CN1CCN(c2ccc(Cl)cc2)CC1)N1CCN(c2nnc(-c3ccccc3)c(-c3ccccc3)n2)CC1	39.1%
NC(=O)NC1(C(=O)O)CCCC1	121%
Cc1ccc(C(=O)Cc2ccccc2)c(O)c1	87.3%
CCOC(=O)N1CCC(N=C2CSc3nnc(-c4cc(C(F)(F)F)cc(C(F)(F)F)c4)n3N2)CC1	19.9%
CCOC(=O)c1cc2oc(/C=C/c3cc(=O)c4cc(Cl)ccc4o3)cc2[nH]1	-17.9% (active)
O=c1ncc(-c2ccc(C(F)(F)F)cc2)c(NC2CCCCCC2)[nH]1	-2.61% (active)
CCOc1nc(-c2ccco2)n2nc(-c3ccco3)cc2n1	92%
O=C(N/N=C/c1cccc(O)c1)c1ccc(C(F)(F)F)nc1Nc1cccc(C(F)(F)F)c1	-28.4% (active)
CC(C)CNc1nc(N=[N+]=[N-])nc(NCC(C)C)n1	-6.14% [100 µM] (active)
COc1ccc2c3c(ccc2c1)C(=O)/C(=C\O)CC3	96.4%
O=C(NC1CCS(=O)(=O)C1)c1ccc(C(=O)c2ccccc2)cc1 (stereo not given)	101%
COc1ccc2cc(-c3nc4ccccc4[nH]3)c(=O)oc2c1	80.3%
Cc1ccc(S(=O)(=O)N2CCN(C(=O)CSc3nc4ccc(C)cc4[nH]3)CC2)cc1	96.6%
